High-throughput results (PubChem BioAssay)
Wnt act = activators of Wnt/beta-catenin signaling | Wnt/beta-catenin reporter cell assay, activator, plate reader | activation, % at 9.35 µM | 1.2% of 300,000 active; in the data active = activation above about 30%, passing the limit was not always enough; inconclusive = no clear call, values can overlap the other calls;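 also: 0% = neutral control wells and 100% = positive control wells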
Rtt109 Vps75 = blocks Candida albicans Rtt109/Vps75 acetyltransferase activity; Q5AAJ8; purified Rtt109/Vps75, ThioGlo CoA-SH fluorescence, 4 h; inhibition, % at 34.9 µM; 0.16% of 330,000 active; AID 540336;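 active = inhibition of at least 50% in every replicate; inconclusive = best replicate reaches 50% inhibition but some replicates fall short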
Target sequence (Q5AAJ8 whole entry, looked up): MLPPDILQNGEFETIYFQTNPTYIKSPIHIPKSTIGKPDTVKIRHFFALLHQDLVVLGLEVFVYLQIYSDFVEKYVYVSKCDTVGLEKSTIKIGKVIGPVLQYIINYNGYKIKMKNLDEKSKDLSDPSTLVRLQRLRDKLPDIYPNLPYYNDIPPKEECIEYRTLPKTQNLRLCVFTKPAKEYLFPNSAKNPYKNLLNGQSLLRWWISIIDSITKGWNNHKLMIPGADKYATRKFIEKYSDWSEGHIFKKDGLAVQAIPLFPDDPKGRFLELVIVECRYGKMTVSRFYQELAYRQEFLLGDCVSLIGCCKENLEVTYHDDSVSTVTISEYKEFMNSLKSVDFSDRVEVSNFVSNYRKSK
C2C12 statin = protects C2C12 myotubes from simvastatin toxicity; 0.78% of 330,000 active; ATP luminescence, 48 h; scaled: DMSO 0, geranylgeraniol control 100; rescue of ATP level, % at 7.49 µM; AID 602340;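 active = mean ATP rescue above about 67%, or every replicate alone reaching that limit, limit read from the data, passing the limit was not always enough; inconclusive = no clear call, values can overlap the other calls; inactive = mean under the limit and some replicate under it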;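 also: myotubes were challenged with 10 µM simvastatin during compound exposure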
esBAF inh = SWI/SNF esBAF complex inhibition; 2% of 350,000 active; mouse ES cells, Bmi1-luciferase knock-in reporter, 24 h; 100% = twice the neutral-well signal; reporter increase, % at 12.5 µM; AID 602393; in the data active = activation above about 40%; inconclusive = no clear call, values can overlap the other calls;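 also: 0% = median of the plate's neutral control wells and 100% = double that signal; a rise in the Bmi1 reporter signal indicates esBAF inhibition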
MITF act = increases MITF-driven TRPM1 promoter luciferase signal | SK-MEL-5 TRPM1-promoter luciferase, 24 h; % of positive control, neutral wells = 0 | activation, % at 12.5 µM | 0.75% of 300,000 active;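 active = mean activation of at least 80% with every replicate also reaching 80%; inconclusive = mean reaches 80% but some replicate falls short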;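 also: 0% = neutral control wells and 100% = parthenolide positive control wells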
An asterisk follows results filed as active; u = inconclusive; x = no result shown; ! = a repeat was not active. Rows were chosen to be rich in hits. Some 3.1% of all compounds tested hit in one or more screens of this group.

SMILES	Wnt act	Rtt109 Vps75	C2C12 statin	esBAF inh	MITF act
C[C@@H]1CN([C@H](C)CO)C(=O)c2cccc(NC(=O)Nc3ccccc3)c2O[C@@H]1CN(C)S(=O)(=O)c1ccccc1	x	x	65*	3	x
O=C(Nc1ccc(Cl)c(Cl)c1)N[C@H]1CC[C@@H](CCNC(=O)c2ccc(F)cc2)O[C@@H]1CO	x	x	19	1	x
O=C1CC(N2CCOCC2)C(=O)N1Cc1ccc(N2CCCC2=O)cc1 (stereo not given)	x	-12	3	-4	-6
O=C(C[C@H]1CC[C@@H]2[C@H](COC[C@H](O)CN2C(=O)c2ccccn2)O1)NC1CCC1	x	x	4	-4	x
Cn1c(SCc2ccc(F)cc2)nnc1-c1cccs1	22	-9	x	x	86*
CN(CC(=O)Nc1cccc(F)c1)C(=O)CCNC(=O)c1ccco1	49*	4	x	x	0
COc1cccc(-c2cnc3c(c2)C(=O)N([C@@H](C)CO)C[C@@H](C)[C@@H](CN(C)C(=O)Nc2ccccc2F)O3)c1	x	x	4	-2	x
COc1ccc(-c2ccc3c(c2)O/C(=C\c2ccsc2)C3=O)cn1	11	-3	-3	45*	73
CN(C)C(=O)C[C@H]1C[C@@H]2c3cc(NS(=O)(=O)c4ccccc4)ccc3O[C@@H]2[C@H](CO)O1	x	x	-2	-1	x
Cc1cc(C)nc(Nc2n[nH]c(-c3ccc(C(C)(C)C)cc3)n2)n1	3	3	-11	55*	20
COc1ccc(C(=O)CCc2ccc(OC)c(OC)c2)cc1	-2	-14	x	x	6
COc1cccc(C(=O)Nc2ccc(C(=O)c3ccccc3)cc2)c1	6	2	-2	42*	x
Clc1ccc(-c2cc3nc(NCc4cccc(Cl)c4)ccn3n2)cc1	6	x	-4	76*	x
O=C(NCC(F)(F)F)[C@H]1[C@H](CO)[C@H]2Cn3c(cccc3=O)[C@H]2N1C(=O)C1CCC1	x	x	-32	1	x
CCCCn1c(SCC(=O)Nc2ccc(OC)cc2)nc2ccc(N3CCOCC3)cc2c1=O	x	1	-7	2	x
CC(C)(C)c1ccc(/C=C/C(=O)Nc2cccnc2)cc1	31*	x	-15	26	108*
C[C@@H]1CN([C@@H](C)CO)C(=O)Cc2cc(NC(=O)CCC(F)(F)F)ccc2O[C@H]1CN(C)S(=O)(=O)c1ccccc1	x	x	-9	-4	x
Cc1nc(-c2ccccn2)sc1C(=O)Nc1ccc(F)cc1	x	-1	-17	25	x
Cc1cccc(CSc2ccc(-c3ccco3)nn2)c1	-1	-5	-7	50*	34
CCOC(=O)c1ccccc1NC(=O)/C=C/C(=O)O	-2	-3	x	x	1
Clc1ccccc1-c1cc2nc(NCc3ccco3)ccn2n1	3	x	4	72*	x
CCOC(=O)c1ccc(N2C(=O)c3n[nH]c(C)c3C2c2ccc(OC)cc2)cc1 (stereo not given)	x	77*	2	-1	-9
CC(C)NC(=O)N(C)C[C@@H]1Oc2ncc(C#CC3CCCCC3)cc2C(=O)N([C@H](C)CO)C[C@@H]1C	x	x	-3	-3	x
Cc1ccc(OCCCSc2ncccn2)cc1C	x	-12	-3	70*	u
O=C(Nc1ccon1)c1ccc(N2CCCCC2)c([N+](=O)[O-])c1	29	x	x	x	91*
SMILES	Wnt act	Rtt109 Vps75	C2C12 statin	esBAF inh	MITF act
O=C(NCc1ccco1)c1cc2ccccc2c(=O)o1	x	1	x	x	11
COCC(=O)Nc1c(C(=O)Nc2ccc3c(c2)OCO3)oc2ccccc12	27	-1	0	63*	59
Cc1cc(C(=O)Nc2cccc3c2O[C@@H](CN(C)Cc2ccccc2)[C@H](C)CN([C@@H](C)CO)C3=O)n(C)n1	x	x	6	-3	x
COc1ccc(S(=O)(=O)N[C@H]2CC[C@@H](CC(=O)N3CCN(c4ccccc4)CC3)O[C@H]2CO)cc1	x	x	3	8	x
CN(C)c1ccc(/C=C/c2nc3ccccc3c(=O)[nH]2)cc1	16	1	x	x	-50
CCOc1[nH]n(-c2ccccc2)c(=O)c1C=Nc1ccc(Cl)cc1	3	3	120*	-8	-2
C[C@H]1CCCCO[C@H](CN(C)CC2CCCCC2)[C@@H](C)CN([C@@H](C)CO)C(=O)c2cc(NC(=O)NC3CCCCC3)ccc2O1	x	x	-311	-1	x
c1ccc(Nc2nnc(SCc3cccc4ccccc34)s2)cc1	-1	-5	0	18	7
CCOc1ccccc1CN1CCNC(=O)C1CC(=O)N(C)CCc1ccccn1 (stereo not given)	-1	5	118*	-6	10
Cc1cccc(Nc2nc(N)nc(-c3oc4ccccc4c3C)n2)c1	-4	-3	-10	57*	x
Cc1c(C(=O)O)oc2c(F)cccc12	-1	1	x	x	-4
COc1ccc(NC(=O)c2cccs2)c([N+](=O)[O-])c1	x	-2	7	86*	46
O=C(C[C@@H]1CC[C@@H](NC(=O)C2CC2)[C@@H](CO)O1)NCc1ccncc1	x	x	4	-3	x
Cc1noc(C)c1NC(=O)Nc1ccc2c(c1)C(=O)N([C@@H](C)CO)C[C@@H](C)[C@H](CN(C)CC1CC1)OCCCC[C@H](C)O2	x	x	x	-3	x
C[C@@H]1CN([C@H](C)CO)C(=O)c2cc(Br)cnc2O[C@@H]1CN(C)C(=O)C1CCCCC1	x	x	5	4	x
CN1C(=O)c2cc(NC(=O)C3CCCC3)ccc2OC[C@H]2O[C@@H](CC(=O)NCC(F)(F)F)CC[C@H]21	x	x	2	-6	x
C[C@@H]1CN([C@@H](C)CO)C(=O)c2cccc(NS(C)(=O)=O)c2O[C@H]1CN(C)CC1CCCCC1	-2	3	103*!	-3	0
O=C(N[C@H]1CC[C@@H](CCNS(=O)(=O)c2ccc(Cl)cc2)O[C@@H]1CO)c1cccnc1	x	x	5	-1	x
Cc1ccc(C(=O)Nc2sc3c(c2C(=O)O)CCC(C)C3)o1 (stereo not given)	11	2	5	49*	37
Cc1ccc(C(=O)C(C(=O)/C=C/c2ccccc2)=C2SCCCS2)cc1	x	2	113*	-5	-86
